A selection: hits, their analogues and other compounds. The true share with any hit is near 2.8%.
MITF act = increases MITF-driven TRPM1 promoter luciferase signal | SK-MEL-5 TRPM1-promoter luciferase, 24 h; % of positive control, neutral wells = 0 | activation, % at 12.5 µM | actives 0.75% (n = 300,000) | AID 588334;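 active = mean activation of at least 80% with every replicate also reaching 80%; inconclusive = mean reaches 80% but some replicate falls short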;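 also: 0% = neutral control wells and 100% = parthenolide positive control wells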
FXN GAA850 act = activators of GAA850 frataxin (FXN) promoter | HEK293 lucGAA850 FXN promoter luciferase reporter, 24 h; percent of 10 µM SAHA response | activation, % at 6 µM | actives 0.56% (n = 360,000);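 active = activation above the average of all compounds screened plus 3 SD, cutoff fixed separately per campaign, cut at about 7.5% in these data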;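 also: 0% = DMSO wells and 100% = 10 µM SAHA wells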
Wnt act = Wnt/beta-catenin pathway activation; Wnt/beta-catenin reporter cell assay, activator, plate reader; activation, % at 9.35 µM; actives 1.2% (n = 300,000); AID 743398; in the data active = activation above about 30%, passing the limit was not always enough; inconclusive = no clear call, values can overlap the other calls;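 also: 0% = neutral control wells and 100% = positive control wells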
esBAF inh = inhibitors of esBAF chromatin remodeling in mouse ES cells | actives 2% (n = 350,000) | Bmi1-luciferase knock-in reporter, 24 h; 100% = twice the neutral-well signal | reporter increase, % at 12.5 µM; in the data active = activation above about 40%; inconclusive = no clear call, values can overlap the other calls;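 also: 0% = median of the plate's neutral control wells and 100% = double that signal; a rise in the Bmi1 reporter signal indicates esBAF inhibition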
* = called active by the depositor.

For COC(=O)c1ccc2nc(C)cc(Nc3ccc(N(C)C)cc3)c2c1 the results were MITF act 4.5, FXN GAA850 act 2.2, Wnt act 1.2 and esBAF inh 0.0.
For O=C(CCNC(=O)c1ccccc1Cl)Nc1nc(-c2ccccc2Cl)cs1 the results were MITF act 6.1, FXN GAA850 act 1.7, Wnt act 4.9 and esBAF inh 55.1*.
Screening COc1ccc(Br)c(C(=O)Nc2nc3ccccc3[nH]2)c1 returned MITF act 92.1*, FXN GAA850 act 5.3, Wnt act 6.3 and esBAF inh 48.9*.
Screening Cc1noc(C)c1S(=O)(=O)Nc1ccc2c(c1)CC(=O)N([C@H](C)CO)C[C@@H](C)[C@H](CN(C)C)O2 returned esBAF inh 0.0.
`CC(=O)Nc1ccc(NC(=O)COC(=O)c2c(C)nn(-c3ccccc3)c2C)cc1` gave MITF act -0.5, FXN GAA850 act 3.1 and Wnt act -1.4.
Screening O=C(Nc1ccc2c(c1)CCC2)c1c(F)cccc1Cl returned MITF act 88.4*, FXN GAA850 act 6.3 and Wnt act 16.9.
CC1(CC(=O)Nc2ccccc2)NC(=S)N(c2ccccc2)N1 (centres undefined) was read as MITF act 9.6, FXN GAA850 act 2.5, Wnt act 3.1 and esBAF inh 29.2*.
For Nc1ccc(-c2nc3cc([N+](=O)[O-])ccc3o2)cc1 the results were MITF act 41.4, FXN GAA850 act 6.2, Wnt act 44.4* and esBAF inh 0.5.
Screening COc1cccc2c1nc(C)c1cc(C)oc12 returned MITF act 30.8, FXN GAA850 act 1.0 and esBAF inh 18.2.
Cc1cc(=O)oc2cc(OCc3ccccc3)ccc12 was read as MITF act 60.2, FXN GAA850 act 4.5, Wnt act 14.6 and esBAF inh 25.8.
CCC(=O)Nc1ccc2c(c1)C(=O)N(C)C[C@H](OC)[C@H](C)CN(C(=O)c1ccccc1F)[C@H](C)CO2 was read as esBAF inh 8.6.
`C=CCn1c(C)nc2c(sc3nc4c(cc32)COC(C)(C)C4)c1=O` gave MITF act 66.2, FXN GAA850 act 4.7 and Wnt act 45.9*.
Screening CCONc1ncnc2nonc12 returned MITF act -2.3, FXN GAA850 act 1.4, Wnt act -1.0 and esBAF inh -0.9.
`O=C(C[C@H]1CC[C@H](NS(=O)(=O)c2ccc(F)cc2)[C@@H](CO)O1)NC1CCCCC1` gave esBAF inh 0.7.
Screening COc1ccc2oc(=O)c(C(=O)Nc3cccc(C)c3)cc2c1 returned MITF act 72.5, FXN GAA850 act 4.3, Wnt act 16.9 and esBAF inh 77.3*.
`COc1ccc(S(=O)(=O)N(C)C[C@H]2Oc3ccc(NS(=O)(=O)c4cn(C)cn4)cc3C(=O)N([C@H](C)CO)C[C@H]2C)cc1` gave esBAF inh 1.5.
For Cc1ccc(OCC(=O)Nc2ccc3c(c2)OCO3)c(C)c1 the results were MITF act 88.5*, FXN GAA850 act 0.3 and Wnt act 12.5.
For O=C1c2ccccc2NC(c2ccccc2)N1Cc1ccco1 (centres undefined) the results were MITF act -2.2, FXN GAA850 act 0.1 and esBAF inh 62.5*.
COc1ccccc1C(=O)Nc1cc2ccccc2oc1=O was read as MITF act 9.8, FXN GAA850 act 3.9 and esBAF inh 9.7.
Screening C[C@H](CO)N1C[C@H](C)[C@H](CN(C)C(=O)Nc2cccc3ccccc23)Oc2ccc(NC(=O)Nc3ccccc3)cc2CC1=O returned esBAF inh 1.1.
Nc1ccc2nc(-c3ccccc3)cnc2c1 was read as FXN GAA850 act 3.6 and Wnt act 71.7*.
CCCNC(=O)c1cc(-c2ccc(Br)cc2)on1 was read as MITF act 75.9, FXN GAA850 act 5.8 and esBAF inh 13.7.
Screening C(/CCc1ccccc1)=N\Nc1nc2ccccc2[nH]1 returned MITF act 5.4, FXN GAA850 act 4.1 and Wnt act 39.6*.
`O=C(Nc1ccccc1F)c1ccc(CSc2ncccn2)cc1` gave MITF act 75.7, FXN GAA850 act 6.0, Wnt act 10.5 and esBAF inh 61.7*.
`CCC(C)NC(=O)c1cc(-c2ccc(OC)cc2)on1` (centres undefined) gave MITF act 101.4*, FXN GAA850 act 1.8 and esBAF inh -10.6.
Screening CC(C)(C)c1ccc(NC(=O)c2ccccc2)c([N+](=O)[O-])c1 returned MITF act 60.4, FXN GAA850 act 3.9, Wnt act 75.1* and esBAF inh 12.9.
`CCOc1ncccc1C(=O)Nc1ccc2c(c1)OCO2` gave MITF act 3.8, FXN GAA850 act 1.4 and Wnt act 3.0.
For C[C@H](CO)N1C[C@H](C)[C@@H](CN(C)Cc2ccccc2F)Oc2cc(C3=CCCCC3)ccc2S1(=O)=O the results were esBAF inh -2.1.
For O=C(Nc1ccc(F)cc1Cl)c1ccc2c(=O)n3c(nc2c1)CCC3 the results were MITF act 101.5*, FXN GAA850 act 5.8, Wnt act 28.7 and esBAF inh inconclusive.
CC(C)Cc1ccc(/C=C/C(=O)N2CCOCC2)cc1 was read as MITF act 102.7*, FXN GAA850 act 4.2, Wnt act 16.8 and esBAF inh 51.5*.
For CC1=C/C(=C\c2ccc(Br)o2)C(=O)O1 the results were MITF act -5.3, FXN GAA850 act 1.5 and Wnt act -4.2.
Screening CC(C)Oc1ccc(C(=O)Nc2nc3ccccc3[nH]2)cc1 returned MITF act -80.8, FXN GAA850 act -9.4, Wnt act -4.2 and esBAF inh -88.6.
`COc1ccc(CCC(=O)Nc2ccc(OC)c(S(=O)(=O)N3CCCCC3)c2)cc1OC` gave MITF act -1.2, FXN GAA850 act -0.9, Wnt act -4.4 and esBAF inh 3.7.
`O=C(CSc1ncn(-c2ccccc2)n1)N1CCc2ccccc21` gave MITF act -0.8, FXN GAA850 act -0.4 and esBAF inh -4.8.
O=C(O)c1ccc(/C=C/c2ccc3cccc(O)c3n2)cc1 was read as MITF act inconclusive, FXN GAA850 act 7.6, Wnt act 16.7 and esBAF inh 104.1*.
Screening Cc1c(C(=O)Nc2ccc(Cl)cn2)oc2ccccc12 returned MITF act 22.8, FXN GAA850 act -1.2, Wnt act 27.6 and esBAF inh 45.3*.
Screening C[C@@H]1CCCCO[C@H](CN(C)S(C)(=O)=O)[C@@H](C)CN([C@@H](C)CO)C(=O)c2cc(NC(=O)c3ccncc3)ccc2O1 returned esBAF inh -6.0.
For CCCn1c(/C=C/c2ccccc2)nc2ccccc21 the results were MITF act 16.9, FXN GAA850 act 3.8 and esBAF inh 18.2.
Screening O=[N+]([O-])c1ccc2oc(/C=C/c3ccc(O)cc3)nc2c1 returned FXN GAA850 act 3.2, Wnt act 11.1 and esBAF inh 41.9*.
